# Test results taken from PubChem BioAssay (NCATS).
# Inconclusive results are not listed. Values without a mark were called inactive. Active and inactive are the calls of the source. The call rests on the fitted dose curve; in most records, active means well fitted inhibition curve with a large enough effect; inconclusive means small, poorly fitted or top-dose-only effect; inactive means flat fitted curve, though single readings scatter.
# Assay: P-glycoprotein substrates identified in KB-8-5-11 adenocarcinoma cell line, qHTS therapeutic library screen (AID 1346987); further: nearly all actives have a fitted effect of over 65% in size
# Conditions: KB-8-5-11 (P-gp overexpressing) viability, CellTiter-Glo, 72 h; series mostly up to 44.5 µM; activity change, negative = cytotoxicity: at the top concentration
# In short: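 P-gp-mediated resistance screen: KB-8-5-11 cells treated 72 h with compounds in dose-response. CellTiter-Glo viability.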
# On the % scale 0 is the no-effect control and ±100 the full control effect.
SMILES,"activity change, negative = cytotoxicity",outcome
CCCCC(C)(O)C/C=C/[C@H]1[C@H](O)CC(=O)[C@@H]1CCCCCCC(=O)OC (some centres undefined),-12.1%,–
CC(C)(O)CNc1nc(Nc2ccnc(C(F)(F)F)c2)nc(-c2cccc(C(F)(F)F)n2)n1,-17.9% [at 17.3 µM],–
COc1ccc(C2=CC(=O)OC2Cc2ccc(O)cc2)c(O)c1 (centres undefined),0.278%,–
C=C1CCC2C(C)(CO[C@@H]3O[C@H](CO)[C@@H](O)[C@H](O)[C@H]3O)C(O)CCC2(C)C1C(=O)CC1=CCOC1=O (some centres undefined),8.63% [at 17.3 µM],–
COC(=O)C1=CO[C@@H](O[C@@H]2O[C@H](CO)[C@@H](O)[C@H](O)[C@H]2O)[C@@H]2[C@@](C)(O)[C@@H](O)C[C@]12O,7.89% [at 17.3 µM],–
O=C(O)c1cc(O)c2c(c1)[O][Bi][O]2,-8.89%,–
COc1cc(/C=C/C(=O)OC2CC3CCC2(C)C3(C)C)ccc1O (centres undefined),7.16%,–
COC(=O)[C@@]1(O)C=CC[C@@H]2[C@@]3(C)C[C@@H](c4ccoc4)OC(=O)[C@H]3CC[C@]21C,–,inactive
C=CC1(C)CC(OC(=O)C(=C)C(O)COC(C)=O)C(C(=C)C(=O)OC)C(O)C1C(=C)CO (centres undefined),–,inactive [at 17.3 µM]
C[C@@H]1CC[C@]2(C)C3(C)CC[C@@]2(OC3=O)[C@@]12C[C@H](c1ccoc1)OC2=O,8.46%,–
C=C[C@](C)(CC/C=C(\C)C(=O)O)O[C@@H]1OC[C@H](O)[C@H](O)[C@H]1O,–,inactive
C=C1C(=O)OC2/C=C(\C)CC/C=C(\C(=O)O)CC/C=C(\C)CCC12 (centres undefined),1.34%,–
C[C@H]1C[C@H]2[C@@H]3CCC4=CC(=O)C=C[C@]4(C)[C@@]3(F)[C@@H](O)C[C@]2(C)[C@@]1(O)C(=O)CO,0.115%,–
CC(C)c1cc2c(c(O)c1O[C@@H]1O[C@H](CO)[C@@H](O)[C@H](O)[C@H]1O)CC1(O)CCC(O)C(C)(C)C1CC2 (some centres undefined),8.06% [at 17.3 µM],–
CC(O)CO (centres undefined),-2.08%,–
CC(C)C(C#N)O[C@@H]1O[C@H](CO[C@@H]2OC[C@](O)(CO)[C@H]2O)[C@@H](O)[C@H](O)[C@H]1O (some centres undefined),1.66%,–
CC1=C(/C=C/C(C)=C/C=C/C(C)=C/CO)C(C)(C)CCC1,-0.811%,–
COc1cc(C2Oc3c(OC)cc(CCCO[C@@H]4O[C@H](CO)[C@@H](O)[C@H](O)[C@H]4O)cc3C2CO)ccc1O (some centres undefined),0.807% [at 17.3 µM],–
CCCC(=O)Nc1ncnc2c1ncn2[C@@H]1O[C@@H]2COP(=O)(O)O[C@H]2[C@H]1OC(=O)CCC,17.7%,–
COc1ccc(/C=C/C(=O)O[C@@H]2[C@@H](OC(C)=O)[C@@H](OC(C)=O)[C@H](O[C@H]3[C@@H]4C=CO[C@@H](O[C@@H]5O[C@H](CO)[C@@H](O)[C@H](O)[C@H]5O)[C@@H]4[C@@]4(CO)O[C@@H]34)O[C@H]2C)cc1O,–,inactive [at 17.3 µM]

SMILES,"activity change, negative = cytotoxicity",outcome
CC(C)CNC(=O)/C=C/CCCCc1ccc2c(c1)OCO2,4.07%,–
COc1cc(C2Oc3c(OC)cc(/C=C/C(=O)OC[C@H]4O[C@@H](OC(C)(C)C(=O)O)[C@H](O)[C@@H](O)[C@@H]4O)cc3C2CO)ccc1O (some centres undefined),5.69% [at 17.3 µM],–
Oc1ccc([C@H]2COc3cc(O)ccc3C2)cc1,–,inactive
CO[C@@H]1[C@@H](O[C@@H]2O[C@H](C)[C@@H](O[C@H]3C[C@@](C)(O)[C@@H](OC(=O)CC(C)C)[C@H](C)O3)[C@H](N(C)C)[C@H]2O)[C@@H](CC=O)C[C@@H](C)C(=O)/C=C/C2OC2C[C@@H](C)OC(=O)C[C@H]1OC(C)=O (some centres undefined),6.59%,–
C=C[C@H]1[C@H](O[C@@H]2O[C@H](CO)[C@@H](O)[C@H](O)[C@H]2O)OC=C(C(=O)OC)[C@H]1C[C@@H]1N[C@H](C(=O)O)Cc2c1[nH]c1ccccc21,-2.55% [at 17.3 µM],–
C[C@@H](Nc1cc(NS(=O)(=O)N2CCC2)nc(SCc2cccc(F)c2F)n1)[C@@H](O)CO,–,inactive
CC1=CC(=O)C[C@H]2[C@@H]1CC[C@@H](C)[C@]21CO[C@H](c2ccoc2)C1=O,-5.74%,–
C=CC1(C)C=C2C(O)CC3C(C)(C(=O)O)CCCC3(C)C2CC1 (centres undefined),–,inactive
CC1(CO)CC2C(O)C(=O)C3(CO)CC3(C)C2C1 (centres undefined),–,inactive
CC1OC(OC2C(C)OC(OC3C(OC(=O)/C=C/c4ccc(O)cc4)C(CO)OC(OC4(COC(=O)/C=C/c5ccc(O)cc5)OC(CO)C(O)C4O)C3OC3OCC(O)(CO)C3O)C(O)C2O)C(O)C(O)C1O (centres undefined),9.5% [at 9.29 µM],–
CC(C)CC(=O)OC[C@H]1O[C@@](COC(=O)CC(C)C)(O[C@H]2O[C@H](CO)[C@@H](O)[C@H](O)[C@H]2OC(=O)CC(C)C)[C@@H](OC(=O)CC(C)C)[C@@H]1O,–,inactive [at 17.3 µM]
CCC(=O)OCC(=O)[C@@]1(OC(=O)CC)[C@H](C)C[C@H]2[C@H]3[C@H]([C@@H](O)C[C@@]21C)[C@@]1(C)C=CC(=O)C=C1C[C@H]3Cl,-8.75% [at 17.3 µM],–
CC[C@H]1OC(=O)[C@H](C)[C@@H](O[C@H]2C[C@@](C)(OC)[C@@H](O)[C@H](C)O2)[C@H](C)[C@@H](O[C@@H]2O[C@H](C)C[C@H](N(C)C)[C@H]2O)[C@](C)(O)C[C@@H](C)/C(=N\OCOCCOC)[C@H](C)[C@@H](O)[C@]1(C)O,-9.36% [at 17.3 µM],–
O=C(O[C@H]1[C@@H]2C=CO[C@@H](O[C@@H]3O[C@H](CO)[C@@H](O)[C@H](O)[C@H]3O)[C@@H]2[C@@]2(CO)O[C@@H]12)c1ccc(O)c(O)c1,–,inactive [at 17.3 µM]
CC1=CC(=O)C2C(C)(C)CCCC2(C)C12CCC1(COC(=O)C1)O2 (centres undefined),2.44%,–
CCC(C)(O)C(O)C(=O)OCc1ccc(O[C@@H]2O[C@H](CO)[C@@H](O)[C@H](O)[C@H]2O)c(OC)c1 (some centres undefined),2.32% [at 17.3 µM],–
CC(C(=O)O)c1ccc(N2Cc3ccccc3C2=O)cc1 (centres undefined),-27%,–
O=C(COc1ccc(Cl)cc1)NC1CCC(NC(=O)COc2ccc(Cl)cc2)CC1 (centres undefined),-6.68%,–
C/C=C(\C)C(=O)O[C@H]1[C@@H](O[C@]2(COC(=O)CC(C)C)O[C@H](COC(=O)C(C)C)[C@@H](OC(C)=O)[C@@H]2O)O[C@H](COC(C)=O)[C@@H](O)[C@@H]1O,–,inactive [at 17.3 µM]
